Reference: the supplement of paper PMC6089552
Hit rate of the full screen: of about 3,200 compounds, about 300 (9.4%) showed activity. For the sample, actives were picked, then their nearest neighbours and some compounds at random.

Test system: A673/TR/shEF
Test: cell viability (LOESS-normalised, relative to median of negative controls) (log2 ratio); higher = more viable cells (less compound effect), active = hit call of the paper (over 3 MAD below the median)
Settings: treatment time: 72 h
Procedure, shortened: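 Doxycycline, present or absent from 24 h before compounds, was used to induce EWS-FLI1 shRNA knockdown in A673/TR/shEF Ewing sarcoma cells at 1,500 per well in 384-well plates. Cells then received library compounds at two or more concentrations, or DMSO controls, for three days. Viability was measured by CellTiter-Glo luminescence on an Envision reader, and per-plate LOESS correction, division by the negative-control median and log2 transformation followed.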

[1] = 0.103 µM, library screen: screen3, EWS-FLI1 expression: high (no doxycycline)
[2] = 0.103 µM, library screen: screen3, EWS-FLI1 expression: low (doxycycline-induced shRNA knockdown)
[3] = 0.25 µM, library screen: screen1, EWS-FLI1 expression: high (no doxycycline)
[4] = 0.25 µM, library screen: screen1, EWS-FLI1 expression: low (doxycycline-induced shRNA knockdown)
[5] = 0.308 µM, library screen: screen3, EWS-FLI1 expression: high (no doxycycline)
[6] = 0.308 µM, library screen: screen3, EWS-FLI1 expression: low (doxycycline-induced shRNA knockdown)
[7] = 0.926 µM, library screen: screen3, EWS-FLI1 expression: high (no doxycycline)
[8] = 0.926 µM, library screen: screen3, EWS-FLI1 expression: low (doxycycline-induced shRNA knockdown)
[9] = 2.5 µM, library screen: screen1, EWS-FLI1 expression: high (no doxycycline)
[10] = 2.5 µM, library screen: screen1, EWS-FLI1 expression: low (doxycycline-induced shRNA knockdown)
[11] = 2.8 µM, library screen: screen3, EWS-FLI1 expression: high (no doxycycline)
[12] = 2.8 µM, library screen: screen3, EWS-FLI1 expression: low (doxycycline-induced shRNA knockdown)
[13] = 8.3 µM, library screen: screen3, EWS-FLI1 expression: high (no doxycycline)
[14] = 8.3 µM, library screen: screen3, EWS-FLI1 expression: low (doxycycline-induced shRNA knockdown)
[15] = 25 µM, library screen: screen3, EWS-FLI1 expression: high (no doxycycline)
[16] = 25 µM, library screen: screen3, EWS-FLI1 expression: low (doxycycline-induced shRNA knockdown)
[17] = 0.025 µM, library screen: screen1, EWS-FLI1 expression: high (no doxycycline)
[18] = 0.025 µM, library screen: screen1, EWS-FLI1 expression: low (doxycycline-induced shRNA knockdown)
[19] = 25 µM, library screen: screen1, EWS-FLI1 expression: high (no doxycycline)
[20] = 25 µM, library screen: screen1, EWS-FLI1 expression: low (doxycycline-induced shRNA knockdown)

## COc1c(C)c2c(c(O)c1C/C=C(\C)CCC(=O)O)C(=O)OC2
0.025 µM, library screen: screen2, EWS-FLI1 expression: high (no doxycycline)
  cell viability (log2): 0.0161 (inactive)
0.025 µM, library screen: screen2, EWS-FLI1 expression: low (doxycycline-induced shRNA knockdown)
  cell viability (log2): 0.0434 (inactive)
[1]
  cell viability (log2): 0.108 (inactive)
[2]
  cell viability (log2): 0.173 (inactive)
[3]
  cell viability (log2): 0.047 (inactive)
[4]
  cell viability (log2): -0.0419 (inactive)
0.25 µM, library screen: screen2, EWS-FLI1 expression: high (no doxycycline)
  cell viability (log2): 0.0974 (inactive)
0.25 µM, library screen: screen2, EWS-FLI1 expression: low (doxycycline-induced shRNA knockdown)
  cell viability (log2): 0.108 (inactive)
[5]
  cell viability (log2): 0.00407 (inactive)
[6]
  cell viability (log2): 0.0569 (inactive)
[7]
  cell viability (log2): 0.0822 (inactive)
[8]
  cell viability (log2): 0.0245 (inactive)
[9]
  cell viability (log2): 0.0367 (inactive)
[10]
  cell viability (log2): 0.00349 (inactive)
2.5 µM, library screen: screen2, EWS-FLI1 expression: high (no doxycycline)
  cell viability (log2): 0.137 (inactive)
2.5 µM, library screen: screen2, EWS-FLI1 expression: low (doxycycline-induced shRNA knockdown)
  cell viability (log2): -0.00198 (inactive)
[11]
  cell viability (log2): 0.147 (inactive)
[12]
  cell viability (log2): 0.096 (inactive)
[13]
  cell viability (log2): -0.0618 (inactive)
[14]
  cell viability (log2): -0.0369 (inactive)
25 µM, library screen: screen2, EWS-FLI1 expression: high (no doxycycline)
  cell viability (log2): -0.533 (active)
25 µM, library screen: screen2, EWS-FLI1 expression: low (doxycycline-induced shRNA knockdown)
  cell viability (log2): -0.259 (active)
[15]
  cell viability (log2): -0.488 (active)
[16]
  cell viability (log2): -0.403 (active)

## COC1=C(OC)C(=O)C(C/C=C(\C)CC/C=C(\C)CC/C=C(\C)CC/C=C(\C)CC/C=C(\C)CC/C=C(\C)CC/C=C(\C)CC/C=C(\C)CC/C=C(\C)CCC=C(C)C)=C(C)C1=O
[3]
  cell viability (log2): 0.0717 (inactive)
[4]
  cell viability (log2): 0.153 (inactive)
[9]
  cell viability (log2): 0.193 (inactive)
[10]
  cell viability (log2): 0.233 (inactive)

## COc1c(C)c2c(c(O)c1C/C=C(\C)CCC(=O)OCCN1CCOCC1)C(=O)OC2
[1]
  cell viability (log2): 0.051 (inactive)
[2]
  cell viability (log2): 0.0315 (inactive)
[5]
  cell viability (log2): 0.00041 (inactive)
[6]
  cell viability (log2): 0.00916 (inactive)
[7]
  cell viability (log2): -0.00635 (inactive)
[8]
  cell viability (log2): 0.0426 (inactive)
[11]
  cell viability (log2): 0.0529 (inactive)
[12]
  cell viability (log2): 0.0135 (inactive)
[13]
  cell viability (log2): -0.0785 (inactive)
[14]
  cell viability (log2): 0.0651 (inactive)
[15]
  cell viability (log2): -0.48 (active)
[16]
  cell viability (log2): -0.33 (active)

## C(#CC12CC3CC(CC(C3)C1)C2)CN1CCOCC1
[3]
  cell viability (log2): 0.0887 (inactive)
[4]
  cell viability (log2): 0.0273 (inactive)
[9]
  cell viability (log2): 0.163 (inactive)
[10]
  cell viability (log2): 0.0455 (inactive)

## Brc1ccccc1CN1CCN(Cc2ccco2)CC1
[3]
  cell viability (log2): 0.15 (inactive)
[4]
  cell viability (log2): 0.0476 (inactive)
[9]
  cell viability (log2): 0.0744 (inactive)
[10]
  cell viability (log2): 0.0303 (inactive)

## Cn1c(=O)[nH]c(=O)c2[nH]cnc21
[3]
  cell viability (log2): 0.136 (inactive)
[4]
  cell viability (log2): -0.0262 (inactive)
[9]
  cell viability (log2): 0.111 (inactive)
[10]
  cell viability (log2): 0.0112 (inactive)

## C=C(C)C1COc2cc3oc(=O)ccc3cc2O1 (stereo unspecified)
[3]
  cell viability (log2): 0.0489 (inactive)
[4]
  cell viability (log2): 0.0843 (inactive)
[9]
  cell viability (log2): 0.0665 (inactive)
[10]
  cell viability (log2): 0.127 (inactive)

## COc1ccc2c(c1)OC[C@@H](Cc1ccc(OC)c(OC)c1)[C@H]2O
[3]
  cell viability (log2): 0.0776 (inactive)
[4]
  cell viability (log2): -0.01 (inactive)
[9]
  cell viability (log2): 0.0904 (inactive)
[10]
  cell viability (log2): -0.0561 (inactive)

## C[N+]1(C)C2CC[C@H]1CC(OC(=O)C(O)c1ccccc1)C2 (stereo partly specified)
[3]
  cell viability (log2): 0.0981 (inactive)
[4]
  cell viability (log2): 0.0981 (inactive)
[9]
  cell viability (log2): 0.164 (inactive)
[10]
  cell viability (log2): -0.0226 (inactive)

## O=c1oc2cc3occc3cc2c2oc3cc4c(cc3c12)OCO4
[3]
  cell viability (log2): 0.103 (inactive)
[4]
  cell viability (log2): -0.01 (inactive)
[9]
  cell viability (log2): 0.0469 (inactive)
[10]
  cell viability (log2): 0.0004 (inactive)

## OC[C@@H](O)C(O)[C@H](O)CO
[3]
  cell viability (log2): 0.179 (inactive)
[4]
  cell viability (log2): 0.0545 (inactive)
[9]
  cell viability (log2): 0.145 (inactive)
[10]
  cell viability (log2): 0.0215 (inactive)

## O=C(O)c1cc(N(Cc2ccccc2O)Cc2cc(O)ccc2O)ccc1O
[17]
  cell viability (log2): 0.17 (inactive)
[18]
  cell viability (log2): 0.0496 (inactive)
[3]
  cell viability (log2): 0.173 (inactive)
[4]
  cell viability (log2): 0.132 (inactive)
[9]
  cell viability (log2): 0.0556 (inactive)
[10]
  cell viability (log2): 0.0297 (inactive)
[19]
  cell viability (log2): 0.0931 (inactive)
[20]
  cell viability (log2): 0.144 (inactive)

## O=C(O)c1cc(NCc2cc(O)ccc2O)ccc1O
[17]
  cell viability (log2): 0.268 (inactive)
[18]
  cell viability (log2): -0.135 (inactive)
[3]
  cell viability (log2): 0.324
[4]
  cell viability (log2): 0.0214 (inactive)
[9]
  cell viability (log2): -0.24 (active)
[10]
  cell viability (log2): -0.0017 (inactive)
[19]
  cell viability (log2): -0.388 (active)
[20]
  cell viability (log2): 0.0315 (inactive)

## O=C(O)c1cc(O)ccc1O
[3]
  cell viability (log2): 0.00691 (inactive)
[4]
  cell viability (log2): 0.0897 (inactive)
[9]
  cell viability (log2): 0.0219 (inactive)
[10]
  cell viability (log2): 0.0883 (inactive)

## Cc1cn(-c2cc(NC(=O)c3ccc(C)c(Nc4nccc(-c5cccnc5)n4)c3)cc(C(F)(F)F)c2)cn1
[1]
  cell viability (log2): 0.0821 (inactive)
[2]
  cell viability (log2): 0.114 (inactive)
[5]
  cell viability (log2): 0.0305 (inactive)
[6]
  cell viability (log2): 0.0807 (inactive)
[7]
  cell viability (log2): 0.00582 (inactive)
[8]
  cell viability (log2): 0.101 (inactive)
[11]
  cell viability (log2): -0.0305 (inactive)
[12]
  cell viability (log2): 0.116 (inactive)
[13]
  cell viability (log2): 0.0184 (inactive)
[14]
  cell viability (log2): 0.0705 (inactive)
[15]
  cell viability (log2): -0.057 (inactive)
[16]
  cell viability (log2): 0.0892 (inactive)

## Nc1ccccc1NC(=O)c1ccc(CNc2nccc(-c3cccnc3)n2)cc1
[1]
  cell viability (log2): 0.0488 (inactive)
[2]
  cell viability (log2): 0.158 (inactive)
[5]
  cell viability (log2): 0.0583 (inactive)
[6]
  cell viability (log2): 0.0629 (inactive)
[7]
  cell viability (log2): -0.0966 (inactive)
[8]
  cell viability (log2): 0.141 (inactive)
[11]
  cell viability (log2): -0.554 (active)
[12]
  cell viability (log2): 0.00492 (inactive)
[13]
  cell viability (log2): -1.39 (active)
[14]
  cell viability (log2): -0.431 (active)
[15]
  cell viability (log2): -3.23 (active)
[16]
  cell viability (log2): -1.08 (active)

## Cc1ccncc1Nc1ncccc1C(=O)Nc1ccc(C2(C#N)CCCC2)cc1
[1]
  cell viability (log2): 0.0267 (inactive)
[2]
  cell viability (log2): 0.0194 (inactive)
[5]
  cell viability (log2): 0.0111 (inactive)
[6]
  cell viability (log2): -0.0325 (inactive)
[7]
  cell viability (log2): -0.00588 (inactive)
[8]
  cell viability (log2): -0.00768 (inactive)
[11]
  cell viability (log2): -0.00204 (inactive)
[12]
  cell viability (log2): -0.0249 (inactive)
[13]
  cell viability (log2): 0.00934 (inactive)
[14]
  cell viability (log2): -0.0211 (inactive)
[15]
  cell viability (log2): -0.0197 (inactive)
[16]
  cell viability (log2): 0.0222 (inactive)

## Cc1ccc(NC(=O)c2ccc(CN3CCN(C)CC3)cc2)cc1Nc1nccc(-c2cccnc2)n1
[1]
  cell viability (log2): 0.102 (inactive)
[2]
  cell viability (log2): 0.119 (inactive)
[5]
  cell viability (log2): 0.178 (inactive)
[6]
  cell viability (log2): 0.125 (inactive)
[7]
  cell viability (log2): 0.121 (inactive)
[8]
  cell viability (log2): 0.129 (inactive)
[11]
  cell viability (log2): 0.135 (inactive)
[12]
  cell viability (log2): 0.128 (inactive)
[13]
  cell viability (log2): 0.122 (inactive)
[14]
  cell viability (log2): 0.126 (inactive)
[15]
  cell viability (log2): -0.195 (active)
[16]
  cell viability (log2): 0.146 (inactive)

## O=C(NCO)c1cccnc1
[3]
  cell viability (log2): 0.28
[4]
  cell viability (log2): 0.147 (inactive)
[9]
  cell viability (log2): 0.255 (inactive)
[10]
  cell viability (log2): 0.103 (inactive)

## Cc1ccc(NC(=O)c2ccc(CN3CCN(C)CC3)cc2)cc1Nc1nc(-c2cccnc2)cs1
[1]
  cell viability (log2): 0.122 (inactive)
[2]
  cell viability (log2): 0.0762 (inactive)
[5]
  cell viability (log2): 0.0521 (inactive)
[6]
  cell viability (log2): 0.0956 (inactive)
[7]
  cell viability (log2): 0.0749 (inactive)
[8]
  cell viability (log2): 0.0933 (inactive)
[11]
  cell viability (log2): 0.0638 (inactive)
[12]
  cell viability (log2): 0.131 (inactive)
[13]
  cell viability (log2): 0.061 (inactive)
[14]
  cell viability (log2): 0.0802 (inactive)
[15]
  cell viability (log2): -0.709 (active)
[16]
  cell viability (log2): 0.154 (inactive)
